Drawing on PubChem BioAssay, this text covers z-score for 14 compounds.

Activity calls are given as the source filed them.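 Rule for the calls: active = z-score of at least 1.8 in each of two replicates, scored against plate mean and spread of sample wells; inactive = the rest.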

A short description of one assay: MELAS cybrid and Rieske KO viability enhancers – cell-based, MELAS cybrids, Rieske KO mouse fibroblasts, CellTiter-Glo, primary screen (AID 1508586).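 Note: test concentration not given here; z relative to plate mean and SD of compound and empty wells.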 The settings on record: Rieske KO mouse fibroblast survival, low glucose, CellTiter-Glo 72 h.
For `CN1C(=O)N(Cc2ccccc2)C2(CCN(Cc3nc4ccccc4n3C)CC2)C1=O`, the z-score is -0.298.
Same read-out and setting: under `O=C(NCc1ccccn1)c1cc(NCC2CC2)cc(S(=O)(=O)N2CCCC2)c1` stands -0.67; under `CC1=C(CCN2CCC3(CC2)C(=O)N(C(C)C)C(=O)N3C)C(C)(C)CCC1`, -0.31; under `O=C(Nc1ccccc1Cl)N[C@H]1C[C@H]2C(=O)N[C@H](Cc3ccc(O)cc3)C(=O)N2C1`, -0.509.

A further assay in a line: galactose survival enhancers in mitochondrial complex I cybrids – cell-based, galactose medium, ATP luminescence, primary screen (AID 1645843).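 Note: positive z means more ATP and so rescue of galactose-driven cybrid death.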 Conditions: complex I mutant cybrid cells, 72 h, stronger effect = higher value.
Consider `Cc1ccc(C(C)CCN2CCC3(CC2)C(=O)N(C(C)C)C(=O)N3CCC(C)C)o1` (centres undefined), for which the z-score was 0.91 (inactive).
Still for that read-out and setting: under `O=C([C@@H]1C[C@H](CN2CCOCC2)CN(Cc2ccccc2)C1)N1CCCC1` stands -0.6 (inactive).
Same read-out and setting: under `COC(=O)c1c(NC(=O)c2ccco2)c2cc(NC3CCOCC3)cnc2n1C` stands 0.7 (inactive).
On the same count and under the same terms, under `Cc1c(CN2CCc3c(c(C(=O)NC4CCCC4)nn3CC(C)C)C2)c(=O)n(-c2ccccc2)n1C` stands 0.17 (inactive).
As for `CC(C)CCNc1cc(C(=O)NCCCn2ccnc2)cc(S(=O)(=O)N2CCCC2)c1`, the z-score is -0.97 (inactive).
Regarding `CC(C)CNC(=O)[C@@H]1C[C@H](CN2CCOCC2)CN(Cc2ccccc2)C1`, the z-score is 0.12 (inactive).
Still for that read-out and setting: under `C[C@H]1NC(=O)[C@H]2CN(C(=O)Oc3ccc(Cl)cc3)CCN2C1=O` stands 0.585 (inactive); under `COC1CN(Cc2cn(C)c3ccccc23)CC(=O)N(Cc2ccccc2)C1` (centres undefined), 0.47 (inactive); under `COc1ccc(-c2[nH]ncc2CN2CCC3(CC2)C(=O)N(C(C)C)C(=O)N3CCC(C)C)cc1`, 0.975 (inactive).
Still for that read-out and setting: the result for `CCn1nc(C(=O)N(C)Cc2ccco2)c2c1CCC(N(C)Cc1ccon1)C2` (centres undefined) reads -1.03 (inactive).
